The full data set covers some 8,800 targets. This sample favours those with a hit. About 0.5% of all pairs of compound and target were hits.
Key:
Assay in all cases: log2 fold change, soluble protein after heating vs DMSO (PISA); higher = thermal stabilisation; K562 lysate, 10 uM; active = over 0.2 and 3.5 SD of the protein, either way, in both replicates (recomputed)
[1] = compound: NCC(=O)Nc1ccc(-n2nc(C(F)(F)F)cc2-c2ccc3c(ccc4ccccc43)c2)cc1
How it was run: (§1)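 A 30 min treatment with 10 μM compound was applied to crude K562 extract at 1 mg/mL protein in PBS pH 7.4 with 1 mM MgCl2. Heating for 3 min spanned 48°C-58°C, after which aliquots were pooled, adjusted to 0.5% NP-40 at 4°C and spun at 21,000xg for 90 min. TMTpro 16plex LC-MS/MS of the supernatant, with channel sums equalised, gave values recorded as log-two fold change in thermal stability against solvent controls, from duplicates.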

[2] = compound: O=C(CCCCCCC(=O)Nc1ccccc1)NO [vorinostat]
How it was run: as §1

[3] = compound: O=C(O)c1ccc2c(c1)nc(Nc1cccc(Cl)c1)c1ccncc12 [silmitasertib]
How it was run: as §1

[4] = compound: O=C1NC(=O)C(c2cnc3ccccn23)=C1c1cn2c3c(cc(F)cc13)CN(C(=O)N1CCCCC1)CC2
How it was run: as §1

[5] = compound: c1cn2cc(-c3ccc4cn[nH]c4c3)nc(Nc3ccc(N4CCOCC4)cc3)c2n1 [entospletinib]
How it was run: as §1

Measured: log2 fold change

NOSIP (UniProt Q9Y314)
active: [2] -0.809
inactive: [1] -0.015 | [3] -0.047 | [4] 0.002 | [5] 0.013

NDC1 (UniProt Q9BTX1)
inactive: [1] 0.013 | [2] -0.134 | [3] -0.016 | [4] -0.012 | [5] -0.016

MT-CYB (UniProt P00156)
inactive: [1] -0.064 | [2] 0.158 | [3] 0.031 | [4] 0.118 | [5] 0.174

NONO (UniProt Q15233)
Sequence of UniProt Q15233 (Q15233 whole entry, looked up): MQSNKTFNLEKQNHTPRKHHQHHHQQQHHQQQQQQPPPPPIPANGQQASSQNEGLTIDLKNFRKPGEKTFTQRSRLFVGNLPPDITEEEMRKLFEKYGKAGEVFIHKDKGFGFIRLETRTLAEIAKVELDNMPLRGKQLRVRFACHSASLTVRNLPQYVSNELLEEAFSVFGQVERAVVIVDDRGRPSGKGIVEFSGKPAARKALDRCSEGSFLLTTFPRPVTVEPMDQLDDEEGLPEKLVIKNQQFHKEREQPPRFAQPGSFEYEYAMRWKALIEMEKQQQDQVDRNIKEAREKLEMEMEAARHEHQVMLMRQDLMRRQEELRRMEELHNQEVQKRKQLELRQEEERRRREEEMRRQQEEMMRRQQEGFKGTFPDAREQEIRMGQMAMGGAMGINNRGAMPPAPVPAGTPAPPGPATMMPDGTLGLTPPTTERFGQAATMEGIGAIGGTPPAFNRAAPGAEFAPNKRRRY
active: [2] -0.355
inactive: [1] 0.013 | [3] 0.027 | [4] -0.007 | [5] 0

MT-ATP8 (UniProt P03928)
Sequence of UniProt P03928 (P03928 whole entry, looked up): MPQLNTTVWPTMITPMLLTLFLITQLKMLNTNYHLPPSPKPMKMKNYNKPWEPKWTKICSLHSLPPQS
inactive: [1] 0.056 | [2] 0.155 | [3] -0.026 | [4] 0.08 | [5] -0.009

MYBL2 (UniProt P10244)
active: [2] -0.333
inactive: [1] -0.03 | [3] 0.003 | [4] 0.008 | [5] 0.025

NSUN7 (UniProt Q8NE18)
inactive: [1] 0.241 | [2] -0.003 | [3] 0.005 | [4] -0.108 | [5] -0.042

MRPS31 (UniProt Q92665)
inactive: [1] 0.058 | [2] 0.021 | [3] -0.046 | [4] -0.001 | [5] 0

MYH11 isoform 2 (UniProt P35749)
Sequence of UniProt P35749 (P35749 whole entry, looked up): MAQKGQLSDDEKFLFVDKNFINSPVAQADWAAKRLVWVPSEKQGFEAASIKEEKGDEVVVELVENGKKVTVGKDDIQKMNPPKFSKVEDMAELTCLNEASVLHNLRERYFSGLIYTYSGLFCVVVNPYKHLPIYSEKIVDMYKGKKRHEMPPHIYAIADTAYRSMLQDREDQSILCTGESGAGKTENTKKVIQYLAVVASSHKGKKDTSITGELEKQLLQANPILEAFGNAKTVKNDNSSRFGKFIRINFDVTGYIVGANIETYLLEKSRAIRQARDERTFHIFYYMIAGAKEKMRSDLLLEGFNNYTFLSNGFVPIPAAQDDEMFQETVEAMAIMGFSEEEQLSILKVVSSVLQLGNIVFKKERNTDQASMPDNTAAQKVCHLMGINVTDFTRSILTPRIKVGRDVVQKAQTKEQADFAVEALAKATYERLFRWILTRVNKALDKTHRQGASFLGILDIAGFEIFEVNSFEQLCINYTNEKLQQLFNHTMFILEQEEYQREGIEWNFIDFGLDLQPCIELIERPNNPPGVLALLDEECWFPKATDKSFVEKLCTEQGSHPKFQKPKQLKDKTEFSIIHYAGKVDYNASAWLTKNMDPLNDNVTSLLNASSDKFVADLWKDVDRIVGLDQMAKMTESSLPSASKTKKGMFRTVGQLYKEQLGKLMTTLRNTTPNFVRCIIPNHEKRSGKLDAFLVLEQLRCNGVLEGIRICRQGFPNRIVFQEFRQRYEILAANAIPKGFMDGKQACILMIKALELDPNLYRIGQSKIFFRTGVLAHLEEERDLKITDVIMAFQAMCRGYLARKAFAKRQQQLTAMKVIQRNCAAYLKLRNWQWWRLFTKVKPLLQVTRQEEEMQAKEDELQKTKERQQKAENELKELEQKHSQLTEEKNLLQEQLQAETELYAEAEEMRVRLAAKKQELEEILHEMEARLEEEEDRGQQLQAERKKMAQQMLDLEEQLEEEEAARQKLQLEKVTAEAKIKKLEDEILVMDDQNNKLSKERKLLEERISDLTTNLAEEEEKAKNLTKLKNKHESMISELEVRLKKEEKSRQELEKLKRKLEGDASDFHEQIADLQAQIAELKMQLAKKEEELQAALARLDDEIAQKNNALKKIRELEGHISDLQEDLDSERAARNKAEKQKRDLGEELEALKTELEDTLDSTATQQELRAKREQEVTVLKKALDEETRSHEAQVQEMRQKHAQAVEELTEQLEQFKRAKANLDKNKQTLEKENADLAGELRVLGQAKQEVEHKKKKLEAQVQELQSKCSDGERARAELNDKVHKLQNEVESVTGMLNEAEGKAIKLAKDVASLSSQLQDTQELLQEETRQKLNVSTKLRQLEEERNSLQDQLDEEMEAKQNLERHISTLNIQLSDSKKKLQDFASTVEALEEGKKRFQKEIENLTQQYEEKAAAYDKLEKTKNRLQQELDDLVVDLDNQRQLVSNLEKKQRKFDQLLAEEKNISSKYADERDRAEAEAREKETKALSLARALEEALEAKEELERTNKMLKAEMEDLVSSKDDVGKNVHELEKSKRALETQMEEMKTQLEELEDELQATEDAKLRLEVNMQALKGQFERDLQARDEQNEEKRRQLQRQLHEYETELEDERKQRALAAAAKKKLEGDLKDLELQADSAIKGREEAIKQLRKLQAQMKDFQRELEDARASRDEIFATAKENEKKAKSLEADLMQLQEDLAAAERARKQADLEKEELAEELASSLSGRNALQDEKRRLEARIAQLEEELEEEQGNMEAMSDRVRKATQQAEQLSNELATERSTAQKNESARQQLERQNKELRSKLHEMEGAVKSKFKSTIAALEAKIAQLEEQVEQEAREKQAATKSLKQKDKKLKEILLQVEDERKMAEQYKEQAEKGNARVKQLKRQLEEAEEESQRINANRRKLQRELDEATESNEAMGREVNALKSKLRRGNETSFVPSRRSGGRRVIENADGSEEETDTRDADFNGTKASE
inactive: [1] 0.014 | [2] 0.042 | [3] 0.02 | [4] -0.005 | [5] 0.013

NAA35 (UniProt Q5VZE5)
inactive: [1] -0.04 | [3] 0.017 | [4] 0.004 | [5] 0.028
active: [2] -0.308

NFATC2IP (UniProt Q8NCF5)
Sequence of UniProt Q8NCF5 (Q8NCF5 whole entry, looked up): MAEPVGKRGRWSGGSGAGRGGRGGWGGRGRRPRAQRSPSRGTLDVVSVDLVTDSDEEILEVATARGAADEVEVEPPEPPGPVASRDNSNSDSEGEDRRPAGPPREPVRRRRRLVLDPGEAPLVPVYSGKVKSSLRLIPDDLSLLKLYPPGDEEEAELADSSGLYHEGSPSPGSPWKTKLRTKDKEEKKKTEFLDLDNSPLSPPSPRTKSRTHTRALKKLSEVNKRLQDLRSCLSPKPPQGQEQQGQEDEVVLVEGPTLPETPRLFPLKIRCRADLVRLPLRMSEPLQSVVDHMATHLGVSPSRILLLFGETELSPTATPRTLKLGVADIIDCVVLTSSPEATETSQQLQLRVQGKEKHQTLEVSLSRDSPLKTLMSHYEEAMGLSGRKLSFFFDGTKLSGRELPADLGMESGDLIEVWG
inactive: [1] 0.041 | [2] -0.069 | [3] -0.039 | [4] -0.07 | [5] 0.041

NR2C2 isoform 2 (UniProt P49116)
inactive: [1] -0.024 | [2] -0.233 | [3] 0.041 | [4] 0.008 | [5] 0.028

MT-ND1 (UniProt P03886)
Sequence of UniProt P03886 (P03886 whole entry, looked up): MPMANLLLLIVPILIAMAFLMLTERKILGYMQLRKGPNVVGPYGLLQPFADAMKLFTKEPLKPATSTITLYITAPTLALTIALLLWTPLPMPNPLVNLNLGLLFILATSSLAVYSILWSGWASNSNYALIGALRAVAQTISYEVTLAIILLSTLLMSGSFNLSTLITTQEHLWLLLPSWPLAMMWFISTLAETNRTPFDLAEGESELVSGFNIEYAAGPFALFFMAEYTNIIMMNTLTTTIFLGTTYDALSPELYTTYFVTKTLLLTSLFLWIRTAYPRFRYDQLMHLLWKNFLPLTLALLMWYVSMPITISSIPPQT
inactive: [1] 0.002 | [2] 0.072 | [3] 0.033 | [4] 0.015 | [5] 0.121

OCRL (UniProt Q01968)
Sequence of UniProt Q01968 (Q01968 whole entry, looked up): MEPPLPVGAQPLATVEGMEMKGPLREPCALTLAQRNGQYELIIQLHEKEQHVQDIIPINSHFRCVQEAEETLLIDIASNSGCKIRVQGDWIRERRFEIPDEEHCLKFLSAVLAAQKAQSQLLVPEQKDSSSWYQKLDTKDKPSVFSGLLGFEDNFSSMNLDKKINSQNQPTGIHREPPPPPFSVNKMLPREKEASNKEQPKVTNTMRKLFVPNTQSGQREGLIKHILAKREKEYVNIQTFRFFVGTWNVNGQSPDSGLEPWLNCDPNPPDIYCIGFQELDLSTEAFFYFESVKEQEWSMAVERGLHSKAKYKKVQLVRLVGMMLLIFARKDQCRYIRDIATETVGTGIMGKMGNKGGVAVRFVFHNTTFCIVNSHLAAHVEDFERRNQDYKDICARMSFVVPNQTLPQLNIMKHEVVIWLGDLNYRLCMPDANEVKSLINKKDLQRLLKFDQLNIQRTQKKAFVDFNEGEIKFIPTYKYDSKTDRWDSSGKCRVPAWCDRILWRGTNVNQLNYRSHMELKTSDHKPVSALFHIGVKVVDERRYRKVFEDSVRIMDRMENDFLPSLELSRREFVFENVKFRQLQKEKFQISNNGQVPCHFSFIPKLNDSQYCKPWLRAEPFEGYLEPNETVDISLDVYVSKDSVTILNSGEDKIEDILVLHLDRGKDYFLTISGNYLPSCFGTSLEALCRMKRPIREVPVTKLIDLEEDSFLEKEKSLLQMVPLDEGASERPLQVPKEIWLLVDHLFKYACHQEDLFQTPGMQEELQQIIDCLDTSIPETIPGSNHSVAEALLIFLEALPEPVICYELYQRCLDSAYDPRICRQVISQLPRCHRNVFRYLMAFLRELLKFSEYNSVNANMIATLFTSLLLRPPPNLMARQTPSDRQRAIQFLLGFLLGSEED
inactive: [1] 0.134 | [3] 0.032 | [4] 0.019 | [5] -0.032
active: [2] -0.43

PAPOLG (UniProt Q9BWT3)
Sequence of UniProt Q9BWT3 (Q9BWT3 whole entry, looked up): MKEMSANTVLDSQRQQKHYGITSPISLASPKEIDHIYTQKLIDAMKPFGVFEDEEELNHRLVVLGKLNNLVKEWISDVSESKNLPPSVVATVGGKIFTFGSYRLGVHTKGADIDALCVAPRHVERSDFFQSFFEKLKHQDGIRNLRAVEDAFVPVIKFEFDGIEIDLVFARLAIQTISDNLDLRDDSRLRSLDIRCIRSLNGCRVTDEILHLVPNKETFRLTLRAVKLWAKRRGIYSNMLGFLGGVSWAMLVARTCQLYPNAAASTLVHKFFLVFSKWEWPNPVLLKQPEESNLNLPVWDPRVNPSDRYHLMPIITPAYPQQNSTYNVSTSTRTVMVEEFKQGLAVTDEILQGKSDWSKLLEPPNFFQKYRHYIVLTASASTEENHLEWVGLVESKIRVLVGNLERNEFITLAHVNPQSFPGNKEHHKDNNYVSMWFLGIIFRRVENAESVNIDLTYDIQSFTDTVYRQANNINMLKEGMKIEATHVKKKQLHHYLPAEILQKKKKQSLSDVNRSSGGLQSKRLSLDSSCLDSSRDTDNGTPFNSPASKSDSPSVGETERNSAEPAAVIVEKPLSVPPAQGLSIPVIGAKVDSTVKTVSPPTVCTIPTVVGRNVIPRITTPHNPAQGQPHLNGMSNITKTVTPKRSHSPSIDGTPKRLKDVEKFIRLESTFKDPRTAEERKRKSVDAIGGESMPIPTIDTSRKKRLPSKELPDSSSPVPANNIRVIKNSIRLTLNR
active: [2] -0.369
inactive: [1] -0.037 | [3] 0.209 | [4] 0.066 | [5] -0.013

OSBP (UniProt P22059)
inactive: [1] 0.041 | [2] 0.108 | [3] -0.121 | [4] -0.015 | [5] -0.1

NUMBL (UniProt Q9Y6R0)
inactive: [1] 0.04 | [2] -0.237 | [3] 0.201 | [4] 0.021 | [5] 0.102

— the supplement of paper PMC10849652
